“And” between values parts separate entries of the source, which are not always exact repeats. Equal entries are not always repeated. ± gives the standard deviation of the averaged measurements.
Key:
Settings in all cases: concentration: 10 µM; 24 h
HCC1569 [1] = assay: cell number relative to DMSO (% of DMSO); higher = more cells (less growth inhibition / toxicity)
In short: (§1)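 In 384-well plates holding 800 HCC1569 or TDF cells per well in RPMI with 10% FBS, compounds were tested at 10 µM for 24 h at 37 °C in triplicate. Fixation used 3.7% formaldehyde. Staining used a rabbit anti-H1.0 antibody with an AlexaFluor 647 secondary, plus DAPI. Each value, H1.0 nuclear intensity or cell number, is a median of replicates shown as percent of the plate control, and HCC1569 values were smoothed for positional effects.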

TDF [2] = assay: as above
In short: as §1

TDF [3] = assay: H1.0 immunofluorescence intensity relative to DMSO (% of DMSO); higher = stronger H1.0 induction, active = 120 or more
In short: as §1

HCC1569 [4] = assay: H1.0 immunofluorescence intensity relative to DMSO (% of DMSO); higher = stronger H1.0 induction, active = 140 or more
In short: as §1
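Throughout, for H1.0 immunofluorescence intensity relative to DMSO: TDF is a line of transformed human dermal fibroblasts of mesenchymal origin.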
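Throughout, for cell number relative to DMSO: TDF denotes transformed human dermal fibroblasts of mesenchymal origin.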

Structure (SMILES) | cell number (HCC1569 [1]) | cell number (TDF [2]) | H1.0 immunofluorescence intensity (TDF [3]) | H1.0 immunofluorescence intensity (HCC1569 [4])
CC(=O)OC1(C(C)=O)CCC2C3CC(C)C4=CC(=O)CCC4(C)C3CCC21C (centres undefined) [Medroxyprogesterone 17-Acetate] | 105 | 112 | 102 (inactive) | 89.3 (inactive)
CCN(CC)CCNC(=O)c1ccc(NC(C)=O)cc1.Cl [N-Acetylprocainamide hydrochloride] | 104 | 110 | 105 (inactive) | 116 (inactive)
COc1ccccc1OCC(O)CN1CCN(CC(=O)Nc2c(C)cccc2C)CC1.Cl.Cl (centres undefined) [Ranolazine.2HCl] | 104 | 93.2 | 94.2 (inactive) | 102 (inactive)
CC[N+](C)(C)c1cccc(O)c1.[Cl-] [Edrophonium chloride] | 102 | 113 | 96.1 (inactive) | 95.7 (inactive)
O=C1CCN(c2ccccc2)N1 [Phenidone] | 106 | 97.6 | 92.2 (inactive) | 98.8 (inactive)
COC(=O)C(N)Cc1ccc(Cl)cc1.Cl (racemic) [DL-p-Chlorophenylalanine methyl ester hydrochloride] | 97.3 | 92.3 | 107 (inactive) | 104 (inactive)
CC1=NC(=NNc2cc(S(=O)(=O)[O-])c3cc([N+](=O)[O-])cc(S(=O)(=O)[O-])c3c2)C(COP(=O)([O-])[O-])=C(C=O)C1=O.[Na+].[Na+].[Na+].[Na+] [PPNDS tetrasodium] | 104 | 115 | 91 (inactive) | 100 (inactive)
CN(C)CCCN1c2ccccc2CCc2ccccc21.Cl [Imipramine.HCl] | 100 | 97.4 | 95.2 (inactive) | 100 (inactive)
Cc1ccc(C(=O)Nc2ccc(S(=O)(=O)[O-])c3cc(S(=O)(=O)[O-])cc(S(=O)(=O)[O-])c23)cc1NC(=O)c1cccc(NC(=O)Nc2cccc(C(=O)Nc3cc(C(=O)Nc4ccc(S(=O)(=O)[O-])c5cc(S(=O)(=O)[O-])cc(S(=O)(=O)[O-])c45)ccc3C)c2)c1 [Suramin] | 94.4 | 86.9 | 96.7 (inactive) | 107 (inactive)
C[N+](C)(C)CCOC(=O)CCC(=O)OCC[N+](C)(C)C [Succinylcholine] | 100 | 101 | 99.9 (inactive) | 101 (inactive)
CC(C)CCNC(=O)C(CC(C)C)NC(=O)C1OC1C(=O)O (centres undefined) | 106 | 96.1 | 100 (inactive) | 92.5 (inactive)
CCCCCC(O)C=CC1=C(CCCCCCC(=O)O)C(=O)CC1 (centres undefined) [Prostaglandin B1] | 101 ± 2.6 | 108.4 ± 0.5 | 97.7 (inactive) | 101 (inactive)
CC(C)CC(NC(=O)C(Cc1ccccc1)NC(=O)c1cnccn1)B(O)O (centres undefined) [Bortezomib] | 34.2 | 10.2 | 144 (active) | 59.7 (inactive)
CCCCCCCCCCCCCC(=O)NC(C)C(O)c1ccccc1 [L-erythro MAPP] | 97.3 | 103 | 98 (inactive) | 108 (inactive)
CCC(=O)OC1(C(=O)CCl)C(C)CC2C3CCC4=CC(=O)C=CC4(C)C3(F)C(O)CC21C (centres undefined) [Clobetasol Propionate] | 109 | 114 | 87.8 (inactive) | 100 (inactive)
CN(C)CCOC(C)(c1ccccc1)c1ccccn1.O=C(O)CCC(=O)O (centres undefined) [Doxylamine succinate] | 99.5 | 101 | 97.5 (inactive) | 87.7 (inactive)
COc1ccc(C2Sc3ccccc3N(CCN(C)C)C(=O)C2OC(C)=O)cc1 (centres undefined) [Diltiazem] | 104 | 107 | 92 (inactive) | 101 (inactive)
CCCCCC(O)C=CC1C(O)CC2OC(=CCCCC(=O)[O-])CC21.[Na+] (centres undefined) [Prostaglandin I2 Na] | 101 | 98.1 | 94.1 (inactive) | 98.3 (inactive)
CCOC(=O)c1csc(Nc2ccc(Cl)cc2)n1 [ethyl 2-(4-chloroanilino)-1,3-thiazole-4-carboxylate] | 97 | 99.4 | 99.7 (inactive) | 113 (inactive)
c1ccc2c(Cc3c[nH]c4ccccc34)c[nH]c2c1 [Diindolylmethane] | 100.67 ± 0.0078 | 97.9 ± 2.8 | 98.8 (inactive) | 91.6 (inactive)
COC(=O)c1ccc2c(c1)NC(=O)C2=C(Nc1ccc(N(C)C(=O)CN2CCN(C)CC2)cc1)c1ccccc1 [Vargatef] | 95.2 | 106 | 84.3 (inactive) | 113 (inactive)
O=C(O)c1cn(-c2ccc(F)cc2)c2cc(N3CCNCC3)c(F)cc2c1=O [Sarafloxacin] | 105 | 95.3 | 99.5 (inactive) | 95.9 (inactive)
COc1cc2ncc(-c3ccccc3)nc2cc1OC | 100 | 94.5 | 94 (inactive) | 107 (inactive)

Structure (SMILES) | cell number (HCC1569 [1]) | cell number (TDF [2]) | H1.0 immunofluorescence intensity (TDF [3]) | H1.0 immunofluorescence intensity (HCC1569 [4])
COC(=O)CNC(=O)C(=O)OC [methyl 2-(2-methoxy-2-oxoethylamino)-2-oxoacetate] | 96.5 | 109 | 99.2 (inactive) | 101 (inactive)
Cc1scc2c1N(C(=O)CN1CCN(C)CC1)c1ccccc1NC2=O.Cl.Cl [Telenzepine dihydrochloride] | 107 | 94 | 99.8 (inactive) | 104 (inactive)
CN1CCN2c3ccccc3Cc3ccccc3C2C1.Cl (centres undefined) [Mianserin.HCl] | 107 | 112 | 101 (inactive) | 96.2 (inactive)
C=C1CC23CC1(O)CCC2C12C=CC(O)C(C)(C(=O)O1)C2C3C(=O)O (single isomer, unassigned; (+)) [(+)-Gibberellic acid] | 108 | 112 | 98.6 (inactive) | 89.5 (inactive)
CCCCCCCCCCCCCCC(C(=O)O)=C(C)C(=O)O [Chaetomellic acid A] | 102 | 93.6 | 104 (inactive) | 100 (inactive)
CC(C)COCC(CN(Cc1ccccc1)c1ccccc1)N1CCCC1.Cl (centres undefined) [Bepridil hydrochloride] | 99.7 | 103 | 92.8 (inactive) | 88.7 (inactive)
Fc1ccc(C2CCNCC2COc2ccc3c(c2)OCO3)cc1 (centres undefined) [Paroxetine] | 97.7 | 99.3 | 99.1 (inactive) | 114 (inactive)
COc1cc2c3cc1Oc1cc(ccc1O)CC1c4c(cc(OC)c(O)c4Oc4ccc(cc4)CC3N(C)CC2)CC[N+]1(C)C (single isomer, unassigned; (+)) [(+)-Tubocurarine chloride] | 103 | 92.5 | 104 (inactive) | 89.2 (inactive)
C#CCCCCCCCCCCCCCCCC(=O)O [17-Octadecynoic acid] | 102 | 99.7 | 92.5 (inactive) | 99.4 (inactive)
Oc1cc(O)cc(/C=C/c2ccc(Br)cc2)c1 [5-[(E)-2-(4-bromophenyl)ethenyl]-1,3-benzenediol] | 93.1 | 98.8 | 95.4 (inactive) | 127 (inactive)
CN(C)CCC(c1ccc(Cl)cc1)c1ccccn1 (centres undefined) [Chlorpheniramine] | 100 | 98.1 | 96.2 (inactive) | 105 (inactive)
C1CNCCN1.COc1cc(C(O)CO)ccc1O.COc1cc(C(O)CO)ccc1O (centres undefined) [MHPG piperazine] | 100 | 108 | 106 (inactive) | 93.6 (inactive)
Cn1cc(C=C2C(=O)Nc3cccnc32)c2ccccc21 | 89.7 and 101 | 104 and 96 | 96 (inactive) and 95.3 (inactive) | 161 (active) and 98.5 (inactive)
O=c1cc(-c2ccccc2)oc2cc(O)cc(O)c12 [Chrysine] | 101 | 99.8 | 93.8 (inactive) | 92.7 (inactive)
O=C(O)CCCC=CCC1C(O)CC(O)C1C=CC(O)COc1cccc(Cl)c1.[Na] (centres undefined) | 99.8 | 98.7 | 96.8 (inactive) | 92.6 (inactive)
CC(C)CN(CC(O)C(Cc1ccccc1)NC(=O)OC1CCOC1)S(=O)(=O)c1ccc(N)cc1 (centres undefined) [Amprenavir] | 103 | 101 | 100 (inactive) | 108 (inactive)
Cc1cc2nc3c(=O)[nH]c(=O)nc-3n(C)c2cc1C=O | 99.8 | 97.8 | 91 (inactive) | 115 (inactive)
COc1ccc(COc2ccc(Cc3cnc(N)nc3N)cc2OC)cc1 [cFMS Receptor Tyrosine Kinase Inhibitor] | 100 | 93.7 | 98.1 (inactive) | 130 (inactive)
Cl.Clc1ccc2nsnc2c1NC1=NCCN1 [Tizanidine.HCl] | 118 | 116 | 104 (inactive) | 83.4 (inactive)
CC(C)OC(=O)C(C)(C)Oc1ccc(C(=O)c2ccc(Cl)cc2)cc1 [Fenofibrate] | 99.6 ± 2.2 | 106.6 ± 0.69 | 95 (inactive) | 109 (inactive)
CCCCC(=O)O[C@]1(C(=O)CO)[C@@H](C)C[C@H]2[C@@H]3CCC4=CC(=O)C=C[C@]4(C)[C@@]3(F)[C@@H](O)C[C@@]21C | 96.4 | 106 | 87.6 (inactive) | 103 (inactive)
OC1C=C2CCN3Cc4cc5c(cc4C(C1O)C23)OCO5 (centres undefined) [Lycorine] | 67.4 | 53.3 | 120 (inactive) | 180 (active)
CC(=O)N1CCN(c2ccc(OCC3COC(Cn4ccnc4)(c4ccc(Cl)cc4Cl)O3)cc2)CC1 (centres undefined) [Ketoconazole] | 85.7 ± 11 | 97.3 ± 15 | 101 (inactive) | 118 (inactive)
